The source of these data is PubChem BioAssay (NCATS).

Where “and” joins values, the source holds several entries; their conditions need not be identical. Equal entries are not always repeated. Results filed as inconclusive are left out. Calls of active or inactive are those of the source. Unless noted, the call rests on the fitted dose curve; in most records, active means well fitted curve in the direction sought with a large enough effect; inconclusive means small, poorly fitted or top-dose-only effect, or another doubt; inactive means no such curve, though single readings can be large; an effect the other way counts as inactive or inconclusive.

The nature of one assay: Cell Proliferation Assay against the TMD8 Cell Line (AID 651645).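 Further: cells exposed to compound for 48 h before reading.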 To be noted: TMD8 DLBCL cell line proliferation/viability; at 46.1 µM (top of the series). The method, boiled down:
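Luminescent ATP read-out (CellTiter-Glo, 15 min RT) after 48 h compound exposure of log-growing TMD8 cells at 37C; percent activity scaled between DMSO as 100% and 9.2 uM bortezomib final as 0%.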
For `COc1cc2nc(N3CCCN(C)CC3)nc(NC3CCN(Cc4ccccc4)CC3)c2cc1OC`, the viability (% of control) turned out to be 3.15%.

Turning to `CCN(CC)CCn1c(=O)c(Cc2ccc(OC)cc2)nc2ccccc21`, the viability (% of control) was 89.1%.

For the compound `CC(C)C[C@H](NC(=O)[C@H](CCc1ccccc1)NC(=O)CN1CCOCC1)C(=O)N[C@@H](Cc1ccccc1)C(=O)N[C@@H](CC(C)C)C(=O)[C@@]1(C)CO1`, the viability (% of control) amounted to 3.43%.

With `COc1cc2c(Nc3ccc(Br)cc3F)ncnc2cc1OCC1CCN(C)CC1`, the viability (% of control) was 8.14%.

As for `CNC(=O)c1cc(Oc2ccc(NC(=O)Nc3ccc(Cl)c(C(F)(F)F)c3)cc2)ccn1`, the viability (% of control) is -0.0117%.

For the compound `COc1cc([C@@H]2c3cc4c(cc3[C@H](O)[C@H]3COC(=O)[C@H]23)OCO4)cc(OC)c1OC`, the viability (% of control) was 0.77%.

In the case of `NC1(c2ccc(-c3nc4ccn5c(=O)[nH]nc5c4cc3-c3ccccc3)cc2)CCC1`, the viability (% of control) was -0.504%.

A short description of another assay: Cell Proliferation Assay against the HBL1 Cell Line (AID 651646).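 Further: cells exposed to compound for 48 h before reading.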 To be noted: HBL1 DLBCL cells; at 46.1 µM (top of the series). Put shortly:
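HBL1 ABC DLBCL cells, 500/well in RPMI with 5% FBS, treated for 48 h at 37C. Viability read by CellTiter-Glo luminescence, normalized to DMSO as 100% and 9.2 uM bortezomib as 0%.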
For `COc1cc2nc(N3CCCN(C)CC3)nc(NC3CCN(Cc4ccccc4)CC3)c2cc1OC`, the viability, percent of control was 3.52%.

As to `CCN(CC)CCn1c(=O)c(Cc2ccc(OC)cc2)nc2ccccc21`, the viability, percent of control amounted to 99.1%.

As to `CC(C)C[C@H](NC(=O)[C@H](CCc1ccccc1)NC(=O)CN1CCOCC1)C(=O)N[C@@H](Cc1ccccc1)C(=O)N[C@@H](CC(C)C)C(=O)[C@@]1(C)CO1`, the viability, percent of control was 3.69%.

On to `COc1cc2c(Nc3ccc(Br)cc3F)ncnc2cc1OCC1CCN(C)CC1`, for which the viability, percent of control was determined as 4.03%.

In the case of `CNC(=O)c1cc(Oc2ccc(NC(=O)Nc3ccc(Cl)c(C(F)(F)F)c3)cc2)ccn1`, the viability, percent of control worked out at 1.39%.

Consider `COc1cc([C@@H]2c3cc4c(cc3[C@H](O)[C@H]3COC(=O)[C@H]23)OCO4)cc(OC)c1OC`, for which the viability, percent of control is 23.7%.

For `NC1(c2ccc(-c3nc4ccn5c(=O)[nH]nc5c4cc3-c3ccccc3)cc2)CCC1`, the viability, percent of control was 1.05%.

The next assay in a line: Cell Proliferation Assay against the TMD8 Cell Line (Caspase readout at 8 hrs) (AID 651713). Further: potency means the concentration at half of the fitted maximal effect.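 On caspase activation: 0% = DMSO and 100% = 9.2 µM bortezomib caspase signal.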 The settings on record: TMD8 lymphoma cells, caspase activation luminescence; series mostly up to 46.1 µM. Put shortly:
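TMD8 cells (500/well) in phenol red-free RPMI with 5% FBS were treated with compounds for 8 h at 37C, 5% CO2. Caspase-Glo 3/7 luminescence was read after 15 min at room temperature and normalised to DMSO (0%) and 9.2 uM bortezomib (100%).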
With `COc1cc2nc(N3CCCN(C)CC3)nc(NC3CCN(Cc4ccccc4)CC3)c2cc1OC`, the Potency is 26.4 µM (active).

Regarding `CCN(CC)CCn1c(=O)c(Cc2ccc(OC)cc2)nc2ccccc21`, the Potency entry was “inactive”.

In the case of `NC1(c2ccc(-c3nc4ccn5c(=O)[nH]nc5c4cc3-c3ccccc3)cc2)CCC1`, the Potency was 26.4 µM (active).

Another assay in a line: qHTS assay for small molecule activators of the p53 signaling pathway (AID 651743; active means well fitted activation curve with a large enough effect in the signal ratio, not every such curve was filed as active; the % refers to the signal ratio; further: % of control where 0% means no effect). To be noted: HCT-116 p53RE-bla, beta-lactamase FRET ratio, 16 h; stronger effect = higher value. Put shortly:
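HCT-116 p53RE-bla, 4,000 cells/well; 5 h settle; cpd/DMSO 16 h, 37 C; LiveBLAzer B/G 2 h RT; fluorescence intensity.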
(In qHTS, concentration-response curves come from the screen itself.)
As to `CCc1cc(C(N)=S)ccn1`, the activation was -0.635% (inactive) and 1.18% (inactive).

Turning to `NNC(=O)c1ccncc1`, the activation is 0.245% (inactive).

Take `S=P(N1CC1)(N1CC1)N1CC1`: the activation is 23.1% (inactive).

Take `COc1ccc2cc3[n+](cc2c1OC)CCc1cc2c(cc1-3)OCO2`: the activation is 9.7% (inactive).

On to `Cc1ccnc2c1NC(=O)c1cccnc1N2C1CC1`, for which the activation was -7.19% (inactive).

For `CC1=NN(c2ccccc2)C(=O)C1`, the activation is -1.06% (inactive) and 1.05% (inactive).

As to `CC(=O)[C@H]1CC[C@H]2[C@@H]3CCC4=CC(=O)CC[C@]4(C)[C@H]3CC[C@]12C`, the activation was -1.4% (inactive) and -5.04% (inactive) and -4.98% (inactive).

With `Cc1noc(NS(=O)(=O)c2ccc(N)cc2)c1C`, the activation was -3.81% (inactive) and -3.88% (inactive).

For `NC(N)=NC(N)=NCCc1ccccc1`, the activation is 7.9% (inactive) and 8.21% (inactive).

In the case of `Cc1ncc([N+](=O)[O-])n1CCO`, the activation is -1.78% (inactive).

As to `Cc1cc(NS(=O)(=O)c2ccc(N)cc2)no1`, the activation was -3.47% (inactive).

On to `O=C(N[C@H](CO)[C@H](O)c1ccc([N+](=O)[O-])cc1)C(Cl)Cl`, for which the activation was 0.234% (inactive) and 2.8% (inactive).

As to `O=C(O)c1cc(=O)[nH]c(=O)[nH]1`, the activation was -1.01% (inactive).

Consider `Cc1nnc(NS(=O)(=O)c2ccc(N)cc2)s1`, for which the activation was -1.27% (inactive).

With `CC[C@H](C)C(=O)O[C@H]1C[C@@H](C)C=C2C=C[C@H](C)[C@H](CC[C@@H]3C[C@@H](O)CC(=O)O3)[C@H]21`, the activation is -3.22% (inactive).

For `OC(Cn1cncn1)(Cn1cncn1)c1ccc(F)cc1F`, the activation is -0.436% (inactive).
